Measurements: PubChem BioAssay (Tox21)
Results filed as inconclusive are left out. Activity calls are given as the source filed them. Unless noted, calls follow the shape of the dose curve; as a rule, active = well fitted curve in the direction sought with a large enough effect in the repeat runs; inconclusive = weak or mixed curves; inactive = no such curve, though single readings can be large; an effect the other way counts as inactive or inconclusive.

Experiments:
[1] = qHTS RealTime-Glo MT Cell Viability Assay in HepG2 cells - 24 hour (AID 1224867); also: nearly all actives have a fitted effect of over 50% in size; also: potency is read from the fitted curve at half-maximal effect
In short: (§1)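 Tox21 10K library screened in qHTS format on HepG2 cells carrying RealTime-Glo reagents. Compounds were added after a 5 h preincubation, and the luminescent signal from continuous culture was measured repeatedly during 40 h treatment.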

[2] = A CellTox Green Cytotoxicity Assay to monitor cytotoxicity in HEK293 cells - 0 hour (AID 1224869); also: nearly all actives have a fitted effect of over 50% in size
In short: (§2)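 Fluorescence from a DNA-binding dye excluded by viable cells was measured repeatedly in the same HEK293 wells (600 cells/well) during continuous compound exposure at 37 C. Each assay gives one read point: 0, 8, 16, 24, 32 or 40 h.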

[3] = qHTS RealTime-Glo MT Cell Viability Assay in HepG2 cells - 40 hour (AID 1224870); also: nearly all actives have a fitted effect of over 50% in size; also: potency is read from the fitted curve at half-maximal effect
In short: (§3)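 Real-time viability: cells seeded at 600 per well together with NanoLuc and cell-permeant prosubstrate, compounds added after 5 h incubation. Luminescence tracked at 0, 8, 16, 24, 32 and 40 h of exposure.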

[4] = qHTS RealTime-Glo MT Cell Viability Assay in HEK293 cells - 16 hour (AID 1224872); also: nearly all actives have a fitted effect of over 50% in size; also: potency is read from the fitted curve at half-maximal effect
In short: (§4)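 Luminescence generated by NanoLuc from substrate produced by living HEK293 cells served as the viability signal. Each value reflects the reading at its stated time point during continuous 40 h compound exposure at 37 C.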

[5] = qHTS RealTime-Glo MT Cell Viability Assay in HepG2 cells - 8 hour (AID 1224873); also: nearly all actives have a fitted effect of over 55% in size
In short: as §3

[6] = qHTS RealTime-Glo MT Cell Viability Assay in HEK293 cells - 40 hour (AID 1224874); conditions: RealTime-Glo luminescence; max response: stronger effect = lower value; also: nearly all actives have a fitted effect of over 50% in size; also: potency is read from the fitted curve at half-maximal effect
In short: (§5)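 Luminescence, which tracks viable cell number through reduction of the prosubstrate to a NanoLuc substrate, was read over continuous 37 C culture. Cells (600/well) were premixed with reagent and rested 5 h before 23 nL of compound in DMSO was pinned.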

[7] = qHTS RealTime-Glo MT Cell Viability Assay in HepG2 cells - 32 hour (AID 1224877); also: nearly all actives have a fitted effect of over 55% in size
In short: as §1

[8] = A CellTox Green Cytotoxicity Assay to monitor cytotoxicity in HepG2 cells - 24 hour (AID 1224878); also: nearly all actives have a fitted effect of over 45% in size; also: potency is read from the fitted curve at half-maximal effect
In short: (§6)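 Real-time cytotoxicity: fluorescence of a cell-impermeant cyanine dye binding DNA of dead HepG2 cells, measured repeatedly (0–40 h) during compound exposure at 37 C. Cells seeded 600/well with reagent, dosed after 5 h.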

[9] = A CellTox Green Cytotoxicity Assay to monitor cytotoxicity in HepG2 cells - 40 hour (AID 1224879); also: nearly all actives have a fitted effect of over 40% in size; also: potency is read from the fitted curve at half-maximal effect
In short: as §6

[10] = qHTS RealTime-Glo MT Cell Viability Assay in HEK293 cells - 0 hour (AID 1224880); also: top concentration of the series differs between compounds; nearly all actives have a fitted effect of over 45% in size
In short: as §5

[11] = qHTS assay to identify small molecule agonists of H2AX - cell viability counter screen (AID 1224847; calls by dose curve; also: nearly all actives have a fitted effect of over 30% in size; also: potency is read from the fitted curve at half-maximal effect)
In short: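 Wild-type CHO-K1 cells (10% FBS medium) were plated overnight at 37C, exposed to compounds at 15 concentrations for 3 hr at 37C (0.76% DMSO final), and viability was read as CellTiter-Glo luminescence after 30 min at room temperature.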

[12] = A CellTox Green Cytotoxicity Assay to monitor cytotoxicity in HEK293 cells - 40 hour (AID 1224871); also: nearly all actives have a fitted effect of over 45% in size; also: potency is read from the fitted curve at half-maximal effect
In short: as §2

[13] = A CellTox Green Cytotoxicity Assay to monitor cytotoxicity in HEK293 cells - 24 hour (AID 1224875); also: nearly all actives have a fitted effect of over 45% in size; also: potency is read from the fitted curve at half-maximal effect
In short: as §2

[14] = A CellTox Green Cytotoxicity Assay to monitor cytotoxicity in HepG2 cells - 16 hour (AID 1224876); also: nearly all actives have a fitted effect of over 45% in size; also: potency is read from the fitted curve at half-maximal effect
In short: as §6

[15] = A CellTox Green Cytotoxicity Assay to monitor cytotoxicity in HEK293 cells - 32 hour (AID 1224881); also: nearly all actives have a fitted effect of over 40% in size; also: potency is read from the fitted curve at half-maximal effect
In short: as §2

[16] = qHTS RealTime-Glo MT Cell Viability Assay in HEK293 cells - 32 hour (AID 1224868); also: nearly all actives have a fitted effect of over 50% in size; also: potency is read from the fitted curve at half-maximal effect
In short: as §4

[17] = qHTS assay to identify small molecule antagonists of the estrogen related receptor (ERR) signaling pathway from Tox21 library (AID 1224848); also: nearly all actives have a fitted effect of over 50% in size; also: potency is read from the fitted curve at half-maximal effect
In short: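 Luciferase luminescence (ONE-Glo, 30 min room temperature) was the read-out. Cells of the NTP-supplied ERR line, 2,000 per well, were given 6 h at 37 C before compound addition in DMSO and 18 h exposure at 37 C.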

[18] = qHTS assay to identify small molecule agonists of the estrogen related receptor (ERR) signaling pathway from Tox21 library (AID 1224849; calls by dose curve; also: nearly all actives have a fitted effect of over 15% in size); conditions: ERR reporter cell line, ONE-Glo luciferase, 18 h; at 92.4 µM (top of the series) unless noted
In short: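 Luminescent agonist read-out (One-Glo, 30-minute room-temperature incubation) following 18-hour compound treatment at 37 C of the ERR cell line, which had been plated 6 hours before dosing.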

[19] = qHTS assay to identify small molecule agonists of the hypoxia (HIF-1) signaling pathway (AID 1224846; active = well fitted activation curve with a large enough effect in the signal ratio in the repeat runs, not every such curve was filed as active; the % refers to the signal ratio)
In short: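 Compounds added to ME-180 cells carrying hypoxia-response-element beta-lactamase reporter (0.5% dialyzed FBS, 5 h preplating), 17 h at 37C; agonist activity detected by CCF4-AM B/G FRET read-out.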
% is scaled to controls: 0 for no effect and ±100 for the full control effect.

C[C@H](CCC(=O)O)[C@H]1CC[C@H]2[C@@H]3CC[C@@H]4C[C@H](O)CC[C@]4(C)[C@H]3C[C@H](O)[C@]12C
inactive: Potency [1] | Potency [2] | Potency [3] | Potency [4] | Potency [5] | max response [6] -23.1% | Potency [7] | Potency [8] | Potency [9] | Potency [10]

O[C@@H](COc1cccc2ncccc12)CN1CCN(C2c3ccccc3[C@@H]3[C@H](c4ccccc42)C3(F)F)CC1 (some centres undefined)
inactive: Potency [11] | Potency [2] | Potency [3] | Potency [12] | Potency [13] | Potency [14] | Potency [8] | Potency [9] | Potency [15]

C#CCN(C)CCCOc1ccc(Cl)cc1Cl
inactive: Potency [1] | Potency [16] | Potency [2] | Potency [3] | Potency [12] | Potency [4] | Potency [5] | max response [6] -21.6% | Potency [13] | Potency [14] | Potency [7] | Potency [8] | Potency [10] | Potency [15]
active: Potency [9] 6.01 µM

COc1ccc(C(=O)Nc2nc3ccccc3c(NCc3ccccc3)c2C#N)cc1
inactive: Potency [11] | Potency [17] | activity change, positive = activation [18] -5.4% | Potency [2] | Potency [3] | Potency [12] | Potency [4] | max response [6] -18.2% | Potency [13] | Potency [14] | Potency [8] | Potency [9] | Potency [10] | Potency [15]

CN(Cc1ccc(C(C)(C)C)cc1)Cc1cccc2ccccc12
inactive: Potency [19] | Potency [1] | Potency [16] | Potency [2] | Potency [3] | Potency [4] | Potency [5] | max response [6] -22.5% | Potency [14] | Potency [7] | Potency [8] | Potency [9] | Potency [10]

Brc1c2ccccc2cc2ccccc12
inactive: Potency [1] | Potency [2] | Potency [3] | Potency [12] | max response [6] -17.1% | Potency [13] | Potency [14] | Potency [7] | Potency [8] | Potency [9] | Potency [10] | Potency [15]

O=C(CS)Nc1ccccc1
inactive: Potency [11] | Potency [1] | Potency [16] | Potency [2] | Potency [3] | Potency [12] | Potency [4] | Potency [5] | max response [6] -18% | Potency [13] | Potency [7] | Potency [9] | Potency [15]

Cc1ccc(N=Nc2c(O)c(C(=O)O)cc3ccccc23)c(S(=O)(=O)O)c1
inactive: Potency [19] | Potency [1] | Potency [2] | Potency [3] | Potency [12] | max response [6] 1.56% | Potency [13] | Potency [14] | Potency [8] | Potency [9] | Potency [10] | Potency [15]

Cc1ccc(C(=O)Oc2ccc(C(O)CNC(C)(C)C)cc2OC(=O)c2ccc(C)cc2)cc1 (centres undefined)
inactive: Potency [11] | Potency [2] | Potency [10]
active: Potency [1] 21.3 µM | Potency [3] 23.9 µM | Potency [12] 23.9 µM | Potency [13] 23.9 µM | Potency [14] 21.3 µM | Potency [8] 21.3 µM | Potency [9] 19 µM | Potency [15] 26.8 µM

CNCCCCOc1ccccc1Cc1ccccc1
inactive: Potency [19] | Potency [2] | Potency [5] | Potency [10]
active: Potency [16] 23.9 µM | Potency [6] 23.9 µM | Potency [14] 23.9 µM | Potency [8] 23.9 µM | Potency [9] 23.9 µM

CCCCCCCCCCCC(=O)OC[C@@H](O)[C@H]1OC[C@H](OCCO)[C@H]1OCCO
inactive: Potency [11] | Potency [16] | Potency [2] | Potency [3] | Potency [12] | Potency [4] | Potency [5] | max response [6] -0.559% | Potency [13] | Potency [14] | Potency [7] | Potency [8] | Potency [9] | Potency [10] | Potency [15]

CN(C)c1ccc(C(c2ccccc2)c2ccc(N(C)C)cc2)cc1
inactive: Potency [11] | activity change, positive = activation [18] -34.5% | Potency [1] | Potency [2] | Potency [3] | Potency [7] | Potency [8] | Potency [9] | Potency [10]
active: Potency [17] 34.4 µM

Cc1cc(N)c2cc(NC(=O)Nc3ccc4nc(C)cc(N)c4c3)ccc2n1
inactive: Potency [2] | Potency [3] | Potency [12] | Potency [4] | Potency [5] | max response [6] -16.5% | Potency [13] | Potency [14] | Potency [7] | Potency [8] | Potency [9] | Potency [15]

CCCCCCCCCc1ccc(OCCOCCO)cc1
inactive: Potency [2] | Potency [10]
active: Potency [11] 37.6 µM | Potency [16] 1.15 µM | Potency [12] 13 µM | Potency [4] 1.45 µM | Potency [6] 1.03 µM | Potency [13] 14.5 µM | Potency [14] 20.5 µM | Potency [8] 18.3 µM | Potency [9] 20.5 µM | Potency [15] 14.5 µM

C[N+]1(C)CCC(OC(=O)C(O)(c2ccccc2)C2CCCC2)C1 (centres undefined)
active: Potency [13] 23.9 µM
inactive: Potency [11] | Potency [1] | Potency [16] | Potency [3] | Potency [4] | max response [6] 3.92% | Potency [14] | Potency [7] | Potency [8] | Potency [9] | Potency [10]

CCCCCCCCCOS(=O)(=O)O
inactive: Potency [11] | Potency [1] | Potency [16] | Potency [2] | Potency [3] | Potency [12] | Potency [5] | max response [6] 4.38% | Potency [13] | Potency [14] | Potency [7] | Potency [8] | Potency [9] | Potency [10] | Potency [15]
